In the supplement of paper PMC12067926:

How the values were obtained:
Test in all cases: relative growth (AUC of 72 h growth curve relative to DMSO control, dAUC) (ratio); higher = more growth (less inhibition), active = hit call of the paper
Conditions in all cases: 20 µM;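 active = growth AUC significantly below the DMSO wells by Dunnett test; inactive = the rest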
Community 7 = system: Community 7
Summary of the method: (§1)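 For relative growth (dAUC), the spline-integrated area under the growth curve was divided by the mean of the DMSO controls. Results were averaged over three biological replicates. Each replicate used a 1:100 dilution, into 96-well plates holding each chemical at 20 µM (1% DMSO), of isolates from Icelandic stream sediments and Silwood Park soil or whole sediment communities that had been grown to carrying capacity in Luria–Bertani medium. Plates were shaken briefly before each hourly A600 reading over 72 h.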

Community 8 = system: Community 8
Summary of the method: as §1

Community 9 = system: Community 9
Summary of the method: as §1

[1] = system: Flavobacterium 1 (Flavobacterium glaciei)
Summary of the method: as §1

[2] = system: Flavobacterium 2 (Flavobacterium succinicans)
Summary of the method: as §1

[3] = system: Hymenobacter 1 (Hymenobacter glaciei)
Summary of the method: as §1

[4] = system: Microbacterium 1 (Microbacterium arborescens)
Summary of the method: as §1

[5] = system: Neobacillus 1 (Neobacillus soli)
Summary of the method: as §1

[6] = system: Oryzobacter 1 (Oryzobacter terrae)
Summary of the method: as §1

[7] = system: Paenibacillus 1 (Paenibacillus castaneae)
Summary of the method: as §1

[8] = system: Prolinoborus 1 (Prolinoborus fasciculus)
Summary of the method: as §1

[9] = system: Pseudomonas 1 (Pseudomonas baetica)
Summary of the method: as §1

[10] = system: Pseudomonas 2 (Pseudomonas vancouverensis)
Summary of the method: as §1

[11] = system: Pseudomonas 3 (Pseudomonas mandelii)
Summary of the method: as §1

[12] = system: Pseudomonas 4 (Pseudomonas peli)
Summary of the method: as §1

[13] = system: Pseudomonas 5 (Pseudomonas baetica)
Summary of the method: as §1

[14] = system: Pseudomonas 6 (Pseudomonas sp.)
Summary of the method: as §1

[15] = system: Rhizobium 1 (Rhizobium herbae)
Summary of the method: as §1

[16] = system: Serratia 1 (Serratia sp. 2015-2462-01)
Summary of the method: as §1

[17] = system: Sphingomonas 2 (Sphingomonas sp.)
Summary of the method: as §1

Measured: relative growth

CN/C(=N/CC1CCOC1)N[N+](=O)[O-] (stereo not given)
inactive: Community 7 1.01 | Community 8 1.03 | Community 9 1.04 | [1] 1.04 | [2] 1.02 | [3] 1.06 | [4] 1.02 | [5] 0.994 | [6] 0.957 | [7] 1.01 | [8] 0.955 | [9] 0.963 | [10] 0.983 | [11] 1.03 | [12] 1.03 | [13] 0.992 | [14] 1.06 | [15] 0.912 | [16] 1.01 | [17] 1.14

Nc1c(Cl)c(F)nc(OCC(=O)O)c1Cl
inactive: Community 7 1.01 | Community 8 1.04 | Community 9 1.03 | [1] 1.07 | [2] 0.993 | [3] 1.03 | [4] 1.02 | [5] 1.04 | [6] 1.01 | [7] 1.03 | [8] 1 | [9] 0.977 | [10] 1 | [11] 0.978 | [12] 1.04 | [13] 0.947 | [14] 0.889 | [15] 0.958 | [16] 0.996 | [17] 1.11

Cc1nnc(-c2ccccc2)c(=O)n1N
inactive: Community 7 1.12 | Community 8 0.974 | Community 9 0.918 | [1] 0.963 | [2] 0.956 | [3] 0.868 | [4] 1.01 | [5] 0.937 | [6] 1.12 | [7] 0.905 | [8] 0.97 | [9] 1.08 | [10] 0.997 | [11] 1.03 | [12] 0.954 | [13] 0.987 | [14] 1.1 | [15] 1.07 | [16] 0.966 | [17] 1

CSc1nc(NC(C)C)nc(NC(C)C)n1
inactive: Community 7 1.02 | Community 8 0.97 | Community 9 0.97 | [1] 1.02 | [2] 0.946 | [3] 0.914 | [4] 1.02 | [5] 0.987 | [6] 0.978 | [7] 0.877 | [8] 0.989 | [9] 1.14 | [10] 1.02 | [11] 1.02 | [12] 0.949 | [13] 1.03 | [14] 1.08 | [15] 0.858 | [16] 0.983 | [17] 0.989

O=C1C2CC=CCC2C(=O)N1SC(Cl)(Cl)Cl (stereo not given)
inactive: Community 7 0.95 | Community 8 0.794 | [1] 0.948 | [2] 0.9 | [3] 0.968 | [4] 1 | [5] 0.917 | [6] 0.991 | [7] 1.06 | [10] 0.983 | [11] 0.941 | [13] 0.954 | [14] 0.879
active: Community 9 0.473 | [8] 0.598 | [9] 0.601 | [12] 0.796 | [15] 0.519 | [16] 0.813 | [17] 0.398

COP(=S)(OC)Oc1nc(Cl)c(Cl)cc1Cl
active: [1] 0.348
inactive: Community 7 1.04 | Community 8 1.06 | Community 9 1.03 | [2] 0.97 | [3] 0.99 | [4] 1.04 | [5] 1.01 | [6] 1.05 | [7] 0.874 | [8] 1.04 | [9] 1.06 | [10] 1.08 | [11] 1.09 | [12] 1.03 | [13] 1.06 | [14] 1.12 | [15] 0.8 | [16] 0.998 | [17] 1.06

COc1ccc(-c2ccccc2)cc1NNC(=O)OC(C)C
inactive: Community 7 0.932 | Community 8 0.986 | Community 9 0.868 | [1] 0.888 | [2] 0.898 | [3] 0.987 | [4] 1.06 | [5] 0.89 | [6] 1.02 | [7] 0.873 | [8] 0.918 | [9] 1.14 | [10] 0.964 | [11] 1.05 | [12] 0.951 | [13] 1.08 | [14] 1.17 | [15] 0.865 | [16] 0.932 | [17] 0.92

O=[N+]([O-])/N=C1\NCCN1Cc1ccc(Cl)nc1
inactive: Community 7 1.11 | Community 8 1.05 | Community 9 1.07 | [1] 0.997 | [2] 1.07 | [3] 1.14 | [4] 1 | [5] 1.06 | [6] 0.944 | [7] 1.15 | [8] 0.987 | [9] 0.857 | [10] 0.973 | [11] 1.04 | [12] 1.01 | [13] 0.978 | [14] 0.932 | [15] 0.991 | [16] 0.968 | [17] 0.979

C[N+]1(C)CCCCC1
inactive: Community 7 0.992 | Community 8 0.99 | Community 9 1.06 | [1] 1.03 | [2] 1.03 | [3] 1.08 | [4] 0.951 | [5] 1 | [6] 1.06 | [7] 1 | [8] 0.974 | [9] 0.972 | [10] 0.981 | [11] 1.02 | [12] 1.05 | [13] 1.04 | [14] 1.03 | [15] 1.02 | [16] 1.03 | [17] 0.999

CC1(C)[C@H](C(=O)O[C@H](C#N)c2cccc(Oc3ccccc3)c2)[C@@H]1C=C(Br)Br
inactive: Community 7 1.07 | Community 8 1.06 | Community 9 1.05 | [1] 1.08 | [2] 1.02 | [3] 1.06 | [4] 1.03 | [5] 1.1 | [6] 1.08 | [7] 0.958 | [8] 1.01 | [9] 1.04 | [10] 1.03 | [11] 1.03 | [12] 1.01 | [13] 1.06 | [14] 1.14 | [15] 1.23 | [16] 1 | [17] 1.12

CCOCN(C(=O)CCl)c1c(C)cccc1CC
active: [5] 0.667
inactive: Community 7 0.976 | Community 8 1.02 | Community 9 1.06 | [1] 1.05 | [2] 0.946 | [3] 0.969 | [4] 1.06 | [6] 1.04 | [7] 0.928 | [9] 1.1 | [10] 0.978 | [11] 1.02 | [12] 0.966 | [13] 0.988 | [14] 1.03 | [15] 0.909 | [16] 0.95 | [17] 1.17
1.2: [8]

Clc1ccc(C(c2ccc(Cl)cc2)C(Cl)(Cl)Cl)cc1
active: [17] 0.0545
inactive: Community 7 1.11 | Community 8 0.997 | Community 9 1.03 | [1] 0.767 | [2] 0.979 | [3] 0.976 | [4] 0.973 | [5] 1.1 | [6] 1.06 | [7] 0.913 | [8] 1.08 | [9] 1.07 | [10] 0.992 | [11] 1.02 | [12] 0.985 | [13] 1.05 | [14] 1.16 | [15] 1.07 | [16] 1.05

CN1COCN(Cc2cnc(Cl)s2)/C1=N\[N+](=O)[O-]
inactive: Community 7 0.896 | Community 8 1.02 | Community 9 1.06 | [1] 1.02 | [2] 0.975 | [3] 0.998 | [4] 0.974 | [5] 1.01 | [6] 0.955 | [7] 0.945 | [8] 0.974 | [9] 0.927 | [10] 1.03 | [11] 1.05 | [12] 0.996 | [13] 1.04 | [14] 1.1 | [15] 1.01 | [16] 0.99 | [17] 1.05

Cc1c(COC(=O)[C@@H]2[C@H](/C=C(\Cl)C(F)(F)F)C2(C)C)cccc1-c1ccccc1 (racemic)
inactive: Community 7 1.06 | Community 8 1.1 | Community 9 0.947 | [1] 0.869 | [2] 1 | [3] 1.06 | [4] 1.05 | [5] 0.943 | [6] 1.07 | [7] 0.975 | [8] 0.977 | [9] 0.975 | [10] 0.983 | [11] 0.977 | [12] 0.995 | [13] 1.01 | [14] 0.949 | [15] 0.893 | [16] 1.01 | [17] 1.07

O=C(NCCc1ncc(C(F)(F)F)cc1Cl)c1ccccc1C(F)(F)F
inactive: Community 7 0.935 | Community 8 0.961 | Community 9 1.05 | [1] 0.987 | [2] 0.962 | [3] 0.995 | [4] 1.02 | [5] 0.981 | [6] 1.11 | [7] 0.935 | [8] 0.967 | [9] 1.08 | [10] 0.981 | [11] 1.07 | [12] 0.964 | [13] 0.99 | [14] 1.05 | [15] 0.94 | [16] 0.971 | [17] 1.02
